From PubChem BioAssay AID602257 (NMMLSC, 2012)
Potency and affinity values are given separately. Active and inactive are the calls of the source. The rule behind the calls is not given here.

Assay: yeast V-ATPase proton pumping modulator potency, dose response, S. cerevisiae, pHLuorin, powder set 1 (AID 602257)
Settings: vacuolar pH, pHLuorin fluorescence; series mostly up to 100 µM; response: at the top concentration

response, inactive:
O=C(c1ccc([N+](=O)[O-])o1)N1CCN(c2nccs2)CC1 7.98%
O=C(C1CC1)N1CCN(c2nc3ccc(F)cc3s2)CC1 2.04%
O=C(c1ccc(Br)s1)N1CCN(c2nc3ccc(F)cc3s2)CC1 2.32%
O=C(c1ccc(Cl)s1)N1CCN(c2nc3ccc(F)cc3s2)CC1 2.1%
O=C(C1CCCCC1)N1CCN(c2nc3ccc(F)cc3s2)CC1 12.2%
O=C(c1ccno1)N1CCN(c2nc3ccc(F)cc3s2)CC1 5.96%
O=C(c1nc2ccccc2s1)N1CCN(c2nc3ccc(F)cc3s2)CC1 4.2%
Cc1cc(C(=O)N2CCN(c3nc4ccc(F)cc4s3)CC2)nn1C 1.54%
O=C(c1cccs1)N1CCN(c2nc3ccc(F)cc3s2)CC1 9.99%
Cc1cc(C(=O)N2CCN(c3nc4ccc(F)cc4s3)CC2)on1 2.54%
CS(=O)(=O)c1ccc2nc(N3CCN(C(=O)c4ccc([N+](=O)[O-])o4)CC3)sc2c1 -1.5%
CS(=O)(=O)c1cccc2sc(N3CCN(C(=O)c4ccc([N+](=O)[O-])o4)CC3)nc12 4.59%
O=C(c1ccc([N+](=O)[O-])o1)N1CCN(c2nc3ccc(F)cc3s2)CC1 18.2%
CC(C)(C)C(=O)N1CCN(c2nc3ccc(F)cc3s2)CC1 8.07%
COc1ccc2nc(N3CCN(C(=O)c4ccc([N+](=O)[O-])o4)CC3)sc2c1 28.2%
Cc1cc(C(=O)N2CCN(c3nc4ccc(F)cc4s3)CC2)no1 6.3%
O=C(c1cnccn1)N1CCN(c2nc3ccc(F)cc3s2)CC1 -8.97%
Cc1cc(C(=O)N2CCN(c3nc4ccc(F)cc4s3)CC2)n(C)n1 0.29%
O=C(c1ccc([N+](=O)[O-])o1)N1CCN(c2ccccn2)CC1 0.79%
O=C(c1ccco1)N1CCN(c2nc3ccc(F)cc3s2)CC1 10.7%
